Screening results: PubChem, National Center for Advancing Translational Sciences (NCATS)
Sampled rows, rich in hits. Any-hit rate of the full collection: about 19%.
IL-1B inflam inh = qHTS for Inhibitors of Inflammasome Signaling: IL-1-beta AlphaLISA Primary Screen; activity change, % at 57.5 µM; THP-1 LPS/ATP IL-1B secretion, AlphaLISA, 16 h; active compounds read low; actives 4.7% (n = 360,000); in the data active = activity change below about -50%; inconclusive = mostly about -30% to -49%
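Secreted IL-1B measured by AlphaLISA bead assay after 16 h compound exposure of THP-1 cells; compounds (final up to 57.5 uM) added 1 h before LPS (250 ng/mL) and ATP (1.25 mM) stimulation; lower signal means less secretion.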
TDP1 cell CPT = qHTS for Inhibitors of human tyrosyl-DNA phosphodiesterase 1 (TDP1): qHTS in cells in presence of CPT; chicken DT40 Tdp1-/-;hTDP1 cells + 20 nM CPT, ATP luminescence, 48 h; Potency, µM (series often up to 46.2 µM), without a hit: at the highest dose activity change, negative = growth inhibition, hits mostly inhibitors; actives 12% (n = 420,000); AID 686979, 2013; note: potency is the fitted concentration of half-maximal effect; nearly all actives have a fitted effect of over 55% in size
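Chicken DT40 Tdp1-/- cells complemented with human TDP1, 400 cells/well, exposed to compounds plus 20 nM camptothecin for at least 48 h at 37 C; viability read as ATP content by CellTiter-Glo luminescence.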
TDP1 inh = qHTS Assay for Inhibitors of Tyrosyl-DNA Phosphodiesterase (TDP1). Tyrosyl-DNA phosphodiesterase 1 (Homo sapiens), Q9NUW8. recombinant TDP1, AlphaScreen DNA substrate cleavage. Potency, µM (top dose mostly 130 µM), inactives show at the highest dose activity change, negative = inhibition, most hits filed as inhibitors. actives 0.28% (n = 350,000); note: potency is the fitted concentration of half-maximal effect; nearly all actives have a fitted effect of over 40% in size
Target sequence (Q9NUW8 whole entry, looked up): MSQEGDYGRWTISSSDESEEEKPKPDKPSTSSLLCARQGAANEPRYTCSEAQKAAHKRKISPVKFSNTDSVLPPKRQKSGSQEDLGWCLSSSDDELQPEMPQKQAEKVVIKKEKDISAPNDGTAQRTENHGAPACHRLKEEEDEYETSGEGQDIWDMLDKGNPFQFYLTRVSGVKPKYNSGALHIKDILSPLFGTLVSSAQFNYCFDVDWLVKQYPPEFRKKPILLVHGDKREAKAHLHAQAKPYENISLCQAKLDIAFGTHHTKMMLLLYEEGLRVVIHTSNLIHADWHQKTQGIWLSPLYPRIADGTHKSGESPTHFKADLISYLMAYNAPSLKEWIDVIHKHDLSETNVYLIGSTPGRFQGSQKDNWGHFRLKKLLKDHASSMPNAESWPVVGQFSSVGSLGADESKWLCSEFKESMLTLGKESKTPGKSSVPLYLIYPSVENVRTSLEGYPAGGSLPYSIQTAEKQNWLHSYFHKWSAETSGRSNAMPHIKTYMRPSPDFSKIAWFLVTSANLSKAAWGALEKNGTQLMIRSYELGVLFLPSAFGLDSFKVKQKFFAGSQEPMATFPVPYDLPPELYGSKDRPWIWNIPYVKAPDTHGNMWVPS
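Signal: AlphaScreen proximity between streptavidin donor and anti-FITC acceptor beads on intact substrate. Reaction: Tdp1 1 nM, substrate 15 nM final, 5 min RT after 15 min compound preincubation.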
ELG1 DNA repair = qHTS screen for small molecules that inhibit ELG1-dependent DNA repair in human embryonic kidney (HEK293T) cells expressing luciferase-tagged ELG1 | HEK293T ELG1-luciferase reporter, luminescence, 16 h; DNA damage induced by 5-fluorouridine | Potency, µM (top dose mostly 46.1 µM), for the others: top-dose activity change, negative = inhibition, actives largely listed as inhibitors | actives 2.3% (n = 330,000) | AID 504467, 2011; note: potency is the fitted concentration of half-maximal effect; nearly all actives have a fitted effect of over 55% in size
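DMSO vehicle served as the neutral condition. Each well held 2,000 cells given 5-fluorouridine plus compound; after 16 hr at 37 °C/5% CO2, ONE-Glo was added and luciferase measured 30 min later.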
Giardia kill = Small Molecules that selectively kill Giardia lamblia: qHTS; Giardia lamblia trophozoite viability; activity change, % at 7.66 µM, hits read low; actives 0.15% (n = 340,000); in the data active = activity change below about -80%; inconclusive = between about -30% and that limit;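 note: parasites exposed to compound for two days anaerobically before the ATP read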
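Media and compound were dispensed first, then trophozoites at 100 cells/well; plates sat 48 hrs at 37 deg C without oxygen before ATP luminescence reagent was added and read after 15-30 min at room temperature.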
TDP1 cell noCPT = qHTS for Inhibitors of human tyrosyl-DNA phosphodiesterase 1 (TDP1): qHTS in cells in absence of CPT | DT40 Tdp1-/- hTDP1 cells, no CPT, ATP luminescence, 48 h | Potency, µM (series often up to 46.2 µM), without a hit: at the highest dose activity change, negative = growth inhibition, most hits filed as inhibitors | actives 15% (n = 420,000) | AID 686978, 2013; note: potency is the fitted concentration of half-maximal effect; nearly all actives have a fitted effect of over 55% in size
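Stably hTDP1-transfected Tdp1-null chicken DT40 cells were treated with library compounds minus camptothecin and grown for at least 48 hr at 37 °C, after which cellular ATP was quantified by luminescence.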
Active calls of the source: *; ? = inconclusive; nt = not tested or not shown; [ ] = dose if it differs, or a comment. Unless noted, calls come from the whole dose curve; as a rule, active = well fitted curve in the direction sought with a large enough effect; inconclusive = small, poorly fitted or top-dose-only effect, or another doubt; inactive = no such curve, though single readings can be large; an effect the other way counts as inactive or inconclusive. % is set by controls: 0 for no effect and ±100 for the full control effect.

SMILES	IL-1B inflam inh	TDP1 cell CPT	TDP1 inh	ELG1 DNA repair	Giardia kill	TDP1 cell noCPT
COc1ccc(C2=Nn3c(nnc3-c3ccc(OC)c(OC)c3)SC2)cc1	nt	nt	3.2%	nt	nt	nt
CCOc1ccc(NC(=O)c2sc3nc(C)nc(N4CCOCC4)c3c2C)cc1	-52.9*	-3.1%	3.1%	13µM*	-5.6	?
CCN(CC)C(=O)Cn1c(=O)n(CCCCCC(=O)NCc2ccc(C)cc2)c(=O)c2sccc21	nt	2.2%	3.6%	nt	nt	-25.4%
CCc1cccc(NC(=O)C(NC(=O)C2CCCCC2)C(C)C)c1 (stereo not given)	-5.6	-13.0%	2.5%	-6.3%	0.2	-24.4%
CCn1c(=O)c(CCC(=O)NCC2CCCO2)c(C)c2c(C)nn(-c3ccccc3)c21 (stereo not given)	-28.4	16.4µM*	3.6%	-23.8%	1.2	?
CCOc1ccc(NC(=O)Cn2c(=O)oc3cc(S(=O)(=O)N4CCCCCC4)ccc32)cc1	nt	20.6µM*	3.8%	nt	nt	20.6µM*
CN(c1ccccc1)S(=O)(=O)c1cccc(NC(=O)CC(C)(C)C)c1	-22.7	16.4µM*	1.8%	?	-0.5	14.6µM*
CC(=O)Nc1ccc2nc(NC(=O)c3ccc([N+](=O)[O-])o3)sc2c1	-61.3*	?	nt	20.6µM*	2.5	?
COc1ccc2[nH]c3c(N4CCC(O)(c5cccc(C(F)(F)F)c5)CC4)ncnc3c2c1	-14.6	20.6µM*	5.9%	?	-10.4	20.6µM*
Clc1cccc(N2CCN(c3ncnc4c3nc3n4CCCC3)CC2)c1	nt	16.4µM*	1.3%	nt	nt	20.6µM*
CC1(C(=O)Nc2cccc3ncccc23)CCN1C(=O)Cc1ccc(-c2ccccc2)cc1 (stereo not given)	-10.0	23.1µM*	nt	nt	nt	16.4µM*
CCCCN(C)CCCNC(=O)c1ccc2nc(N3CCCCC3)sc2c1	nt	23.1µM*	-1.0%	nt	nt	?
COc1ccccc1C1=NOC(Cn2c(NCCOCCO)nc3c2c(=O)n(C)c(=O)n3C)C1 (stereo not given)	21.7	?	nt	?	11.9	?
COc1cccc(C(=O)NCCS(=O)(=O)NC(C)CCc2ccccc2)c1 (stereo not given)	-3.6	?	nt	0.6%	-11.5	6.51µM*
CCCn1c(-c2ccc(F)cc2)nc2c(NCCN(C(C)C)C(C)C)nc(C)nc21	nt	nt	9.3%	nt	nt	nt
O=C(COc1ccc(Cl)cc1)Nc1ccc2nc(SCC(=O)N3CCOCC3)sc2c1	nt	?	5.7%	nt	nt	14.6µM*
CN(C)/C=C/C(=O)c1cccc(C(F)(F)F)c1	-25.4	0.6%	-3.8%	?	-15.5	-12.6%
CN(C)c1cc(N/N=C/c2ccc(Cl)cc2)nc(N(C)C)n1	-3.1	?	7.4%	?	-6.8	18.4µM*
COc1cc(OC)cc(C(=O)NCCCCNC(=O)c2cc(OC)cc(OC)c2)c1	nt	1.8%	nt	nt	5.7	-19.0%
Cc1cc(=O)n(C)c2ccccc12	-1.1	-3.8%	0.0%	0.0%	12.9	10.9%
O=C(Oc1ccc(N(Cc2cccs2)C2=NS(=O)(=O)c3ccccc32)cc1)c1ccco1	23.8	?	1.1%	?	-1.3	?
Cc1cc[n+]2c3c(cccc13)CCC2	43.8	20.6µM*	7.1%	1.6%	7.2	18.4µM*
O=C(CC1(O)C(=O)Nc2ccc(Br)cc21)c1ccc2c(c1)OCO2 (stereo not given)	48.1	25.9µM*	1.0%	-4.6%	7.2	?
Cc1ccc(S(=O)(=O)Nc2cccc(-c3cn4ccsc4n3)c2)cc1	8.6	?	6.5%	?	-15.3	20.6µM*
COc1ccccc1/C=C1/C(=O)N(c2cc(C)cc(C)c2)C(c2cccc([N+](=O)[O-])c2)S1(=O)=O (stereo not given)	-14.4	-19.4%	-2.3%	2.8%	0.6	?
SMILES	IL-1B inflam inh	TDP1 cell CPT	TDP1 inh	ELG1 DNA repair	Giardia kill	TDP1 cell noCPT
CCOc1ccc(-c2nc(CSCC(=O)NCc3ccc(Cl)cc3)c(C)o2)cc1	nt	?	2.8%	nt	nt	?
COc1ccc(N(CC(=O)NCCC2=CCCCC2)S(=O)(=O)c2c(C)[nH]c(=O)[nH]c2=O)cc1	-5.3	-7.3%	nt	-4.3%	-10.6	-4.7%
COc1cc(CN2CCN(C(c3ccccc3)c3ccccc3)CC2)cc(OC)c1OC	7.7	8.2µM*	nt	?	47.9	3.26µM*
C/C(=N\NC(=O)c1cc2ccccc2cc1O)c1ccccn1	69.8	1.16µM*	-4.2%	?	-5.5	1.3µM*
Cc1c(C(=O)N2CCN(C3CCS(=O)(=O)C3)CC2)oc2c(F)cccc12 (stereo not given)	0.0	-4.5%	0.3%	22.3%	-4.4	3.1%
COc1ccc(OC)c(C(=O)c2ccc(C(=O)Nc3ccc(NC(C)=O)cc3)cc2)c1	-8.2	-3.5%	-6.3%	?	4.3	-5.8%
COc1ccc(NC(=S)N2CCN(C(c3ccccc3)c3ccccc3)CC2)cc1OC	0.0	-27.4%	3.0%	?	14.1	-27.1%
COC(=O)Nc1ccc(N2CCOCC2)c(S(=O)(=O)N2CCOCC2)c1	6.1	-0.6%	2.2%	11.1%	-4.7	6.3%
CC(C)(C)Nc1nc(Oc2ccc(=O)n(-c3ccccc3)n2)nc(N2CCOCC2)n1	-11.3	?	1.0%	-20.9%	-4.2	20.6µM*
Cc1cc(-c2nnc3n2N=C(c2ccccc2Br)CS3)n[nH]1	nt	6.6%	7.1%	18.7%	7.9	?
CCCCCn1c(CCCNC(=O)CC)nc2ccccc21	37.6	20.6µM*	2.6%	-15.9%	1.4	16.4µM*
COc1ccc(C(=O)N2CCc3c([nH]c4ccccc34)C2C(F)(F)F)cc1 (stereo not given)	-8.1	?	6.3%	?	-1.6	?
CCOC(=O)C1=C(c2ccccc2)c2ccccc2N(S(=O)(=O)C(F)(F)F)C1C(=O)OCC (stereo not given)	-4.4	?	-4.6%[56.1 µM]	16.4µM*	-19.9	?
COc1cccc(OCCn2cc(C=O)c3ccccc32)c1	-9.7	16.6%	nt	-18.2%	-1.7	?
O=C(Cc1ccccc1)Nc1sc2c(c1C(=O)Nc1ccccc1Cl)CCCC2	nt	2.8%	-4.8%[12.3 µM]	nt	nt	-15.1%
CC(C)(C)c1ccc(CC(=O)N2CCC2(C)C(=O)NS(=O)(=O)c2ccc(F)cc2F)cc1 (stereo not given)	-50.9*	-5.7%	nt	nt	nt	-5.4%
COc1ccc(Br)cc1/C=C/C(=O)Nc1ccc2ccccc2c1	-19.8	?	5.5%	-9.3%	9.5	?
COC(=O)CC(=O)CSc1nc2c(cc1C#N)CCC2	8.5	18.4µM*	-3.3%	?	-9.2	?
